The whole screen tested about 200,000 compounds, of which about 1,600 (0.8%) were called active.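 Rule for the calls: active = plate Z-score above 3 for both tubulin-high and condensed-nucleus cell shares, with cell loss under 80%, at 10 µM; inactive = the rest, inconclusive results apart.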 The full list was thinned out, with actives kept by preference.

The experiment in a line: microtubule stabilizers in HeLa cells, primary screen, imaging, high-content imaging (AID 2205).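 For % tubulin-high responders: anti alpha tubulin signal scored within the nucleus-defined area of each cell.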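 For toxicity: 0% = mean cell density of plate MIN control wells and 100% = no cells.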 The conditions noted are these: HeLa tubulin immunostaining HCS, 24 h, at 10 µM; % Hoechst-high responders: measured here: nuclear condensation Hoechst responders, stronger effect = higher value, share of cells brighter than vehicle mean+2SD; % tubulin-high responders: stronger effect = higher value, share of cells brighter than vehicle mean+2SD; toxicity: measured here: cytotoxicity by cell density.
`CCn1cc(CN2CCCC(CNS(=O)(=O)Cc3ccccc3)C2)cn1` (stereo unspecified): the % Hoechst-high responders turned out to be 2.22%, the % tubulin-high responders is 3.89% (inactive) and the toxicity is 8.22%.
The like results for `CCN(CC)S(=O)(=O)c1ccc(N(C)CCc2ccc(OC)c(OC)c2)nc1` were, in that order, 1.73%, 5.42% (inactive) and 7.66%.
In the same order, the values of `CC(C)c1csc(CN2CCC(CO)(Cc3ccccc3)CC2)n1` are 1.55%, 3.05% (inactive) and 6.68%.
The like results for `CCN1/C(=C\c2ccc3ccccc3[n+]2CC)Sc2cc(C)ccc21` were, in that order, 5.5%, 8.18% (active) and 19.1%.
Consider `O=C(Nc1ccn(Cc2ccc(F)cc2)n1)c1ccncc1`, for which the % Hoechst-high responders came to 1.77%, the % tubulin-high responders was 2.77% (inactive) and the toxicity was found to be 3.59%.
For the compound `Cc1ccc(-c2cc(=O)c3ccc(F)cc3[nH]2)cc1`, the % Hoechst-high responders worked out at 14.3%, the % tubulin-high responders is 22.4% (active) and the toxicity is 28.4%.
As to `NS(=O)(=O)c1ccc(NC(=O)COC(=O)c2ccc(Cl)nc2)cc1`, the % Hoechst-high responders is 1.74%, the % tubulin-high responders is 3.68% (inactive) and the toxicity stood at 9.84%.
The like results for `O=C(Nc1cccc(F)c1)c1ccc(S(=O)(=O)N2CCCC2)cc1` were, in that order, 3.36%, 4.55% (inactive) and 7.13%.
The like results for `NC1=NC(=O)S/C1=C\c1ccc(O)cc1` were, in that order, 3.29%, 1.93% (inactive) and 4.56%.
Turning to `CCOc1ccc(NS(=O)(=O)c2ccc(C)c(C(N)=O)c2)cc1`, the % Hoechst-high responders was 2.61%, the % tubulin-high responders was 1.97% (inactive) and the toxicity amounted to 4.14%.
The like results for `O=C(N/N=C/c1ccc(OCC2COCCO2)cc1)c1ccc(Br)cc1` (stereo unspecified) were, in that order, 1.72%, 2.47% (inactive) and 8.95%.
In the same order, the values of `CCC1=C(C(=O)OC)C(c2cc(OC)ccc2OC)C(C#N)=C(N)O1` (stereo unspecified) are 3.6%, 3.6% (inactive) and 4.77%.
The like results for `CCOC(=O)/C(=C\c1ccc([N+](=O)[O-])cc1)C(=O)c1cc(C(C)=O)c(Nc2ccccc2)s1` were, in that order, 6.43%, 24.7% (active) and 66.1%.
`Cc1c(/C=N\NC(=O)c2cc3ccccc3o2)c2ccccc2n1C`: the % Hoechst-high responders worked out at 21.2%, the % tubulin-high responders was 38.7% (active) and the toxicity came to 75.1%.
In the same order, the values of `CCC(=O)Nc1cccc(NC(=O)c2cccnc2)c1` are 1.83%, 4.1% (inactive) and 8.32%.
In the same order, the values of `Cc1ccc(C(=O)NC(=S)Nc2ccccc2C)cc1` are 1.22%, 1.11% (inactive) and 8.22%.
In the same order, the values of `Cc1ccc2nc(-c3ccncc3)cc(C(=O)Nc3ccc4c(c3)OCCO4)c2c1` are 4.59%, 3.49% (inactive) and 10%.
As for `Cc1ccc(C2=Nc3c(ccc4ccccc34)C(c3ccncc3)=NN2)cc1`, the % Hoechst-high responders amounted to 2.17%, the % tubulin-high responders is 4.68% (inactive) and the toxicity is 5.9%.
The like results for `CCCCCCCC[n+]1cccc(C(=O)N2c3c(nc(N)[nH]c3=O)NC(C)C2C)c1` (stereo unspecified) were, in that order, 2.15%, 1.56% (inactive) and 7.45%.
In the case of `COc1ccc(-c2csc(Nc3ccc(O)cc3)n2)cc1`, the % Hoechst-high responders was 4.55%, the % tubulin-high responders was 6.13% (inactive) and the toxicity came out at 2.94%.
On to `C=CCSC1=C(C#N)C(c2cc(Br)c(O)c(OC)c2)CC(=O)N1` (stereo unspecified), for which the % Hoechst-high responders is 5.45%, the % tubulin-high responders was 1.66% (inactive) and the toxicity is 9.07%.
Take `Nc1ncc(-c2cc3ccccc3oc2=O)s1`: the % Hoechst-high responders was determined as 2.39%, the % tubulin-high responders was 5.77% (inactive) and the toxicity worked out at 5%.
As to `COc1ccc(/C=C/C(=O)Nc2ccc3c(c2)OCCO3)cc1OC`, the % Hoechst-high responders came to 1.93%, the % tubulin-high responders is 1.43% (inactive) and the toxicity came to 9.72%.
In the case of `C=C(C)COc1ccc(-c2n[nH]c(C)c2-c2ccccc2)c(O)c1`, the % Hoechst-high responders came to 2.28%, the % tubulin-high responders is 3.77% (inactive) and the toxicity stood at 27.6%.
The like results for `O=C(/C(=C/c1cccc(Cl)c1)c1nc2ccccc2[nH]1)c1ccccc1` were, in that order, 42.6%, 47.1% (active) and 68.7%.
In the same order, the values of `COc1ccccc1NC(=O)C1=C(C)Nc2nc3ccccc3n2C1c1cccs1` (stereo unspecified) are 37.9%, 14.5% (active) and 54.8%.
On to `O=C(NN=C1CCC(=NNC(=O)c2cccnc2)CC1)c1cccnc1`, for which the % Hoechst-high responders came out at 2.04%, the % tubulin-high responders was 1.75% (inactive) and the toxicity worked out at 6.55%.
In the same order, the values of `Cc1ccc(S(=O)(=O)CCC(=O)OCc2ccccc2)cc1` are 1.72%, 4.05% (inactive) and 4.99%.
In the case of `CC(=O)c1cc(-c2ccccc2)n(CC(=O)NC2CCCCC2)c1C`, the % Hoechst-high responders turned out to be 1.48%, the % tubulin-high responders is 1.98% (inactive) and the toxicity was determined as 2.82%.
In the case of `CCOc1ccc(NC(=O)COc2ccc(C(=O)NC3CCCc4ccccc43)cc2OC)cc1` (stereo unspecified), the % Hoechst-high responders was found to be 2.51%, the % tubulin-high responders was 5.53% (inactive) and the toxicity came to 4.7%.
As for `O=C(O)CCN(Cc1ccccc1)S(=O)(=O)c1c(Cl)cccc1Cl`, the % Hoechst-high responders amounted to 1.31%, the % tubulin-high responders is 2.16% (inactive) and the toxicity came out at 1.51%.
The like results for `CC(/C=N/NC(=O)c1ccncc1)=C\c1ccco1` were, in that order, 2.03%, 3.19% (inactive) and 5.26%.
In the same order, the values of `O=C(NNC(=S)NCc1ccco1)C(c1ccccc1)c1ccccc1` are 2.12%, 1.06% (inactive) and 3.3%.
The like results for `Cc1nn(-c2ccccc2)c(-n2cccc2)c1C(=O)O` were, in that order, 3.22%, 2.89% (inactive) and 10.5%.
Turning to `COc1ccc(C2C(C#N)=C(N)Oc3cc(N)ccc32)cc1OC` (stereo unspecified), the % Hoechst-high responders amounted to 17.3%, the % tubulin-high responders is 44.5% (active) and the toxicity was determined as 68%.
In the same order, the values of `CN(Cc1ccccc1)C(=O)COC(=O)c1ccccc1Nc1ccccc1` are 1.59%, 6.59% (inactive) and 4.42%.
The like results for `C=CCn1c(SCc2c(C)noc2C)nc2sc3c(c2c1=O)CCC(C)C3` (stereo unspecified) were, in that order, 27.2%, 31.2% (active) and 44.4%.

The values above are taken from PubChem BioAssay AID2205 (University of Pittsburgh Molecular Library Screening Center, 2009).
